Values joined by “and” are separate entries in the source; they are usually repeats but may differ in a detail not shown here. Identical values can stand only once. Hit rate of the full screen: of about 5,500 compounds, about 2,000 (36%) were called active. Not shown: some 18% with an inconclusive outcome. Cut-off read from the data, not from the text of the source: active = normalized growth mostly below about 0.91 (no sharp cut-off); inconclusive = no clear call, values can overlap the other calls; inactive = mostly above about 0.92. Some of the results follow.
Test: chemical genetic growth profiling, strain panel (AID 1159580);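 note: tested at 20 µM; growth read once vehicle control cultures reached saturation at 30 °C; 1 = growth at the plate median or of vehicle wells; lower values mean less growth of the strain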
Details: S. cerevisiae deletion strains, growth OD

Measured: normalized growth

COc1cccc2c1cc([N+](=O)[O-])c1c(C(=O)O)cc3c(c12)OCO3
inactive: locus YAL021C, strain ccr4, hits give low values 1.01 | locus YAL026C, strain drs2, hits give low values 1.02 | locus YAL030W, strain snc1, hits give low values 1.02 | locus YBL061C, strain skt5, hits give low values 1.02 | locus YBR009C, strain hhf1, hits give low values 1.03 | locus YBR021W, strain FUR4, hits give low values 0.991 | locus YBR023C, strain chs3, hits give low values 1.02 | locus YBR171W, strain sec66, hits give low values 1.05 | locus YBR229C, strain ROT2, hits give low values 1.01 | locus YBR231C, strain swc5, hits give low values 1.03 | locus YBR279W, strain paf1, hits give low values 1.02 | locus YCL011C, strain gbp2, hits give low values 1.03 | locus YCL016C, strain dcc1, hits give low values 1.02 | locus YCL029C, strain bik1, hits give low values 1.02 | locus YCL061C, strain MRC1, hits give low values 1.02 | locus YCL069W, strain vba3, hits give low values 1.02 | locus YCR088W, strain abp1, hits give low values 1.02 | locus YDL005C, strain med2, hits give low values 1.04 | locus YDL035C, strain GPR1, hits give low values 1.01 | locus YDL040C, strain nat1, hits give low values 1 | locus YDL074C, strain BRE1, hits give low values 1.04 | locus YDL101C, strain DUN1, hits give low values 1.03 | locus YDL134C, strain PPH21, hits give low values 1.01 | locus YDL185W, strain tfp1, hits give low values 1 | locus YDL192W, strain arf1, hits give low values 1.04 | locus YDR001C, strain nth1, hits give low values 1.02 | locus YDR069C, strain doa4, hits give low values 1.02 | locus YDR101C, strain arx1, hits give low values 1.03 | locus YDR137W, strain rgp1, hits give low values 1.03 | locus YDR150W, strain NUM1, hits give low values 1.02 | locus YDR159W, strain sac3, hits give low values 1.04 | locus YDR162C, strain NBP2, hits give low values 1.03 | locus YDR195W, strain ref2 1 | locus YDR297W, strain sur2, hits give low values 1.03 | locus YDR318W, strain mcm21, hits give low values 1.02 | locus YDR334W, strain swr1, hits give low values 1.02 | locus YDR335W, strain msn5, hits give low values 1.02 | locus YDR388W, hits give low values 1.02 | locus YDR392W, strain spt3, hits give low values 0.971 | locus YDR502C, strain sam2, hits give low values 1.01 | locus YEL003W, strain gim4, hits give low values 1.03 | locus YEL037C, strain rad23, hits give low values 1.02 | locus YEL061C, strain CIN8 (second series), hits give low values 1.02 | locus YEL061C, strain CIN8, hits give low values 1.01 | locus YER015W, strain faa2, hits give low values 1.02 | locus YER016W, strain bim1, hits give low values 1.02 | locus YER110C, hits give low values 1.01 | locus YER111C, strain swi4, hits give low values 1.03 | locus YER155C, strain BEM2 (second series), hits give low values 1.03 | locus YER155C, strain BEM2, hits give low values 1.01 | locus YER167W, strain BCK2, hits give low values 0.999 | locus YFR010W, strain ubp6, hits give low values 1.02 | locus YGL078C, strain dbp3, hits give low values 0.997 | locus YGL086W, strain mad1, hits give low values 1.03 | locus YGL167C, strain pmr1, hits give low values 1.04 | locus YGL173C, strain kem1, hits give low values 1.04 | locus YGL227W, strain vid30, hits give low values 1.02 | locus YGL240W, strain doc1, hits give low values 1.03 | locus YGL248W, strain PDE1, hits give low values 1.01 | locus YGL253W, strain hxk2, hits give low values 1.01 | locus YGR135W, strain pre9, hits give low values 0.994 | locus YGR229C, strain SMI1, hits give low values 1.02 | locus YGR252W, strain gcn5, hits give low values 0.906 | locus YHR013C, strain ard1, hits give low values 1.02 | locus YHR027C, strain rpn1, hits give low values 1.02 | locus YHR030C, strain SLT2, hits give low values 1.01 and 0.92 | locus YHR079C, strain IRE1 (second series), hits give low values 1.01 | locus YHR079C, strain IRE1, hits give low values 0.914 | locus YHR094C, strain hxt1, hits give low values 1.02 | locus YHR129C, strain ARP1, hits give low values 1.01 | locus YHR142W, strain chs7, hits give low values 1.01 | locus YHR200W, strain rpn10, hits give low values 1.02 | locus YIL066C, strain RNR3, hits give low values 1.02 | locus YIL073C, strain SPO22, hits give low values 1.03 | locus YIL125W, strain kgd1, hits give low values 0.995 | locus YIR030C, strain dcg1, hits give low values 1.02 | locus YJL092W, strain hpr5, hits give low values 1.02 | locus YJL095W, strain BCK1 (second series), hits give low values 1.01 | locus YJL095W, strain BCK1, hits give low values 1.04 and 0.987 | locus YJL115W, strain asf1, hits give low values 1.02 | locus YJL129C, strain trk1, hits give low values 1.03 | locus YJL134W, strain LCB3, hits give low values 1.02 | locus YJL154C, strain vps35, hits give low values 1.02 | locus YJL164C, strain tpk1, hits give low values 0.991 | locus YJL166W, strain qcr8, hits give low values 1.02 | locus YJL168C, strain set2, hits give low values 1.01 | locus YJL187C, strain SWE1 (second series), hits give low values 1.03 | locus YJL187C, strain SWE1, hits give low values 1.02 | locus YJR043C, strain POL32, hits give low values 1.01

Reference: PubChem BioAssay AID1159580 (chemical genetic matrix, 2015)
